Compound activity from PubChem.
The list is not random: actives were taken first. Their share in the collection is about 20%.
HCMV antiviral: inhibitors of human cytomegalovirus. HFF cells, HCMV-luciferase reporter, 72 h; hits give low values. AID 1259415. 410,000 tested, 4.5% active. activity change, negative = inhibition, % at 57.5 µM; in the data active means activity change below about -60%; inconclusive means no clear call, values can overlap the other calls; inactive means above about -39%; further: on the % scale 0 is the no-effect control and ±100 the full control effect
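Cell-based, HFFs, 1000 cells/well, 16 h 37C; cpds in DMSO + HCMV-luc, MOI 1 PFU/cell; 72 h 37C; OneGlo luminescence after 5 min RT; norm. to buffer vs Salinomycin 10uM.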
Pf growth 48h: P. falciparum growth inhibition at 48 hours (one generation); P. falciparum luciferase growth in erythrocytes, 48 h; Potency, µM (series often up to 28.7 µM), inactives show top-dose activity change, negative = inhibition, usual class: inhibitors; 310,000 tested, 5.9% active; AID 504832; further: potency means the concentration at half of the fitted maximal effect; on the % scale 0 is the no-effect control and ±100 the full control effect
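In quantitative HTS format, infected erythrocytes bearing luciferase-reporter parasites were treated for a single generation at 37 C. Luminescence after adding detection reagent served as the growth measure.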
Pf growth 96h: P. falciparum growth inhibition at 96 hour, primary screen for plastid delayed-death inhibitors | 320,000 tested, 6.9% active | Potency, µM (titrated, usually from 28.7 µM), without a hit: top-dose activity change, negative = inhibition, usual class: inhibitors | P. falciparum luciferase reporter growth, 96 h | AID 504834; further: potency means the concentration at half of the fitted maximal effect; on the % scale 0 is the no-effect control and ±100 the full control effect
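Parasite growth measured via integrated firefly luciferase reporter in P. falciparum. Infected erythrocytes at 2% hematocrit, 0.05% parasitemia final were treated 96 hours at 37 C under 5% CO2, and luminescence was read.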
Cycloheximide cs: counter-screen for Shiga toxin inhibitors: cycloheximide protein synthesis inhibition | max response, % | AID 2314 | cell reporter, cycloheximide protein synthesis inhibition counterscreen | 300,000 tested, 12% active; in the data active means max response mostly above about 13%, no sharp cut-off; inactive means mostly below about 14%; further: read at 38.3 µM for the half of the compounds with a filed dose; 0% is about no effect
Shiga inhibitor: inhibitors of Shiga toxin in Vero cells; Vero cells, Shiga toxin protein synthesis inhibition reporter; inhibition, % at 38.7 µM; 290,000 tested, 9.2% active; AID 2315; in the data active means inhibition mostly above about 28%, no sharp cut-off; inactive means mostly below about 43%; further: 0% is about no effect
Active calls of the source: *; i = inactive; u = inconclusive; x = not tested or not shown; + = active, no number; [ ] = another dose, or the depositor's remark. Unless noted, the call rests on the fitted dose curve; in most records, active means well fitted inhibition curve with a large enough effect; inconclusive means small, poorly fitted or top-dose-only effect, or another doubt; inactive means no such curve, though single readings can be large or run the other way.

SMILES | HCMV antiviral | Pf growth 48h | Pf growth 96h | Cycloheximide cs | Shiga inhibitor
COc1ccc(-c2nn3c(-c4ccccc4)nnc3s2)cc1 | 3 | u | 5%[5.75 µM] | 10 | 28
COC(=O)c1cccc(NC(=O)CCc2c(C)noc2C)c1 | 10 | -1% | -5% | x | x
O=C(NNC(=O)c1cccc(C(F)(F)F)c1)c1ccncc1 | -27 | x | 20% | 5 | 10
O=c1c2ccccc2nc(Cc2ccccc2)n1-c1ccccc1 | 47 | 11% | u | 19* | 18
COc1cccc(C2C=C(c3ccc(C)cc3)Nc3c(C(=O)Nc4ccc(F)cc4)cnn32)c1OC (centres undefined) | -21 | x | x | x | x
CC(C)(C)NC(=O)CSc1nc(O)cc(=O)n1-c1ccccc1F | 12 | 2.6µM* | 42% | -5 | -1
CCOC(=O)c1c(C)nc(C)c(C(=O)OCC)c1-c1ccc(Br)cc1 | u | -23% | 13µM* | -1 | -4
O=C(CSc1ncnc2c1oc1ccccc12)NCC1CCCO1 (centres undefined) | -10 | x | x | x | x
O=C1C(Cc2ccccc2)Nc2ncnc(N3CCN(c4ccccc4)CC3)c2N1Cc1ccccc1 (centres undefined) | u | 2.9µM* | 2.9µM* | x | x
Cc1ccc(S(=O)(=O)CCSC(=N)N)cc1 | -40 | -6% | 3% | -2 | 4
O=C(Nc1ccc(-n2cnnn2)cc1)c1cccc(S(=O)(=O)N2CCCC2)c1 | -8 | u | u | x | x
O=c1c2ccccc2c(=O)n2n1Cc1ccccc1C2 | 47 | 54% | 25% | 14* | 20
Fc1ccc(Nc2nc(-c3ccncc3)nc3ccccc23)cc1F | 12 | u | u | -3 | 6
CC(=O)c1ccc(N2CCCCC2)c(F)c1 | 0 | 44% | 13% | 16* | -5
CCOC(=O)c1c(C)oc2nc(C)nc(NCC3CCN(Cc4ccc(F)cc4)CC3)c12 | 14 | x | x | x | x
O=C(Nc1nc(-c2ccc(F)cc2)cs1)c1cnccn1 | -34 | 8% | 59% | 2 | -11
CCOc1cc(/C=N/NC(=O)c2ccccc2-n2cccc2)ccc1O | -13 | 12% | 2% | x | x
C=CCSc1ncnc2c1oc1nc3c(cc12)COC(C)(C)C3 | -33 | 63% | 55% | 15* | 16
C=CCc1c(O)c(CC)cc2c(C)cc(=O)oc12 | -26 | -25% | -2% | -2 | -9
COc1ccc(CCNC(=O)Cn2c(=O)n(-c3ccc(C)c(F)c3)c(=O)c3sccc32)cc1OC | u | -2% | 37% | 9 | 6
Cc1ccc(Cl)cc1NC(=O)N1CCC2(CC1)Oc1ccccc1C(=O)N2Cc1ccccc1F | 15 | x | x | x | x
COc1ccc(-n2c(=O)c3sc4ccccc4c3n(CC(=O)NCc3ccccc3)c2=O)cc1 | -105* | x | x | x | x
CCN(CC)C(=O)Oc1ccc(Br)c2ccccc12 | -30 | -26% | u | 1 | -5
Cc1ccc(C(=O)N(Cc2cccnc2)Cc2cc3cc(C)ccc3n3nnnc23)cc1 | -28 | u | -2% | 2 | 12
Nc1c(C(=O)c2ccco2)oc2ccccc12 | 44 | 3% | -6% | 21* | 24*
SMILES | HCMV antiviral | Pf growth 48h | Pf growth 96h | Cycloheximide cs | Shiga inhibitor
CC(C)COc1ccc(C(=O)Nc2ccc(NC(=O)c3ccco3)c(Cl)c2)cc1 | -39 | x | 394% | 13 | 6
c1ccc(-c2nc(NCCCn3ccnc3)c3ccccc3n2)cc1 | -2 | 3.7µM* | 8.3µM* | -4 | 12
COc1ccc(/C=N/NC(=O)c2ccccc2OC)cc1COc1ccc(C)cc1 | 140 | -14% | -12% | 17 | 19
CCc1ccc(S(=O)(=O)/N=C2\C=C(Nc3ccc(C(=O)O)cc3)C(=O)c3ccccc32)cc1 | -98* | 2.3µM* | 3.7µM* | -4 | -14
CO/N=C/c1ccc(N2CCCC2)c([N+](=O)[O-])c1 | -15 | 233% | 47% | 31* | 53
Cc1ccc(-n2c(=O)c3sc4ccccc4c3n(CC(=O)NC3CCCC3)c2=O)cc1C | -71* | x | x | x | x
CSc1ccccc1C(=O)C1CCCN(C(=O)CCc2cccnc2)C1 (centres undefined) | 3 | 113% | u | 24* | 50
O=C(N/N=C/c1ccccc1OCc1ccccc1)c1cccs1 | 1 | 38% | -7% | 42* | +
Cc1c(NC(=O)Nc2cccc(C(F)(F)F)c2)sc2nc3n(c(=O)c12)CCC(C)CC3 (centres undefined) | -8 | x | x | x | x
Clc1cccc(Nc2nc(-c3ccncc3)nc3ccccc23)c1 | 3 | -17% | 0.93µM* | 5 | 44
O=c1[nH]c(=O)n(-c2ccccc2F)c(O)c1/C=C1\C=Nc2ccccc21 | 39 | -8%[0.00184 µM] | 4% | 6.6* | 20
Cc1ccnc(N(C(=O)c2cccs2)C(=O)c2cccs2)c1 | 97 | 168% | 11% | 42* | 71*
CCn1nc(C)c(C2C(C#N)=C(N)OC3=C2C(=O)CCC3)c1C (centres undefined) | 19 | -6% | -14% | -1 | 23
Cc1ccc(-c2ccc(SCC(=O)Nc3ccc4c(c3)OCCO4)nn2)cc1 | -7 | 86% | 90% | 28* | 22*
CCC(O)CNC(=O)NC(=C(Cl)Cl)c1ccc(C)c(F)c1 (centres undefined) | -81* | u | -26% | -2 | -5
O=c1[nH][nH]c2c1[C@H](c1ccc(F)cc1)O[C@H](CCc1ccccc1)C2 | -25 | x | x | x | x
CCN(C(=O)c1cn(C)c(=O)c2cc(OC)c(OC)cc12)c1cc(C)ccc1C | 26 | 9.3µM* | 71% | -3 | -11
COc1ccc(-c2cc(C(=O)Nc3ccccc3F)on2)cc1 | -8 | 231% | 89% | 33* | 80*
CC(C)COC(=O)N1CCCCC1c1cc(C(=O)NCc2ccc(F)cc2)no1 (centres undefined) | 23 | x | x | x | x
c1ccc(Oc2cccc(OCCn3cncn3)c2)cc1 | -24 | 23% | 3% | -2 | 11
C[C@H]1O[C@@H](OC2CC[C@]3(C=O)[C@H]4CC[C@]5(C)[C@@H](C6=CC(=O)OC6)CC[C@]5(O)[C@@H]4CC[C@]3(O)C2)CC2OC(C)(C)OC21 (some centres undefined) | -97* | x | u | -7 | -14
COc1ccc(OC)c(NC(=O)COC(=O)COc2ccc(Nc3ccccc3)cc2)c1 | -8 | x | x | x | x
CC(=O)Nc1cccc(OCCCNC(=O)c2ccc(C(C)(C)C)cc2)c1 | 32 | -19% | u | 25* | 45*
CCCCNc1c(N)n(CCC)c(=O)[nH]c1=O | 24 | 14% | -11% | -5 | -8
Nc1nc2c(c(=O)[nH]1)C(c1cccc3ccccc13)C1=C(N2)c2ccccc2C1=O (centres undefined) | u | -9% | 12% | -6 | -10
COc1cc2c(O)c3c(c(-c4ccc5c(c4)OCO5)c2cc1OC)C(=O)OC3 | -96* | u | -17% | -2 | 17
